Measurements reported in the supplement of paper PMC11732987, “Enantioselective OTUD7B fragment discovery through chemoproteomics screening and high-throughput optimisation” (Communications Chemistry, 2025).

Columns and labels:
Test in all cases: log2 ratio of Biotin-Ahx-Ub-VS probe labelling (fragment/DMSO); higher = less target engagement (more negative = stronger competition), active = hit call of the paper (q ≤ 0.05, log2 ratio ≤ -1)
Settings in all cases: compound concentration: 200 uM; treatment time: 3 h
USP42 = target: T1, USP42 (UniProt Q9H9J4)
T1 sequence (whole entry): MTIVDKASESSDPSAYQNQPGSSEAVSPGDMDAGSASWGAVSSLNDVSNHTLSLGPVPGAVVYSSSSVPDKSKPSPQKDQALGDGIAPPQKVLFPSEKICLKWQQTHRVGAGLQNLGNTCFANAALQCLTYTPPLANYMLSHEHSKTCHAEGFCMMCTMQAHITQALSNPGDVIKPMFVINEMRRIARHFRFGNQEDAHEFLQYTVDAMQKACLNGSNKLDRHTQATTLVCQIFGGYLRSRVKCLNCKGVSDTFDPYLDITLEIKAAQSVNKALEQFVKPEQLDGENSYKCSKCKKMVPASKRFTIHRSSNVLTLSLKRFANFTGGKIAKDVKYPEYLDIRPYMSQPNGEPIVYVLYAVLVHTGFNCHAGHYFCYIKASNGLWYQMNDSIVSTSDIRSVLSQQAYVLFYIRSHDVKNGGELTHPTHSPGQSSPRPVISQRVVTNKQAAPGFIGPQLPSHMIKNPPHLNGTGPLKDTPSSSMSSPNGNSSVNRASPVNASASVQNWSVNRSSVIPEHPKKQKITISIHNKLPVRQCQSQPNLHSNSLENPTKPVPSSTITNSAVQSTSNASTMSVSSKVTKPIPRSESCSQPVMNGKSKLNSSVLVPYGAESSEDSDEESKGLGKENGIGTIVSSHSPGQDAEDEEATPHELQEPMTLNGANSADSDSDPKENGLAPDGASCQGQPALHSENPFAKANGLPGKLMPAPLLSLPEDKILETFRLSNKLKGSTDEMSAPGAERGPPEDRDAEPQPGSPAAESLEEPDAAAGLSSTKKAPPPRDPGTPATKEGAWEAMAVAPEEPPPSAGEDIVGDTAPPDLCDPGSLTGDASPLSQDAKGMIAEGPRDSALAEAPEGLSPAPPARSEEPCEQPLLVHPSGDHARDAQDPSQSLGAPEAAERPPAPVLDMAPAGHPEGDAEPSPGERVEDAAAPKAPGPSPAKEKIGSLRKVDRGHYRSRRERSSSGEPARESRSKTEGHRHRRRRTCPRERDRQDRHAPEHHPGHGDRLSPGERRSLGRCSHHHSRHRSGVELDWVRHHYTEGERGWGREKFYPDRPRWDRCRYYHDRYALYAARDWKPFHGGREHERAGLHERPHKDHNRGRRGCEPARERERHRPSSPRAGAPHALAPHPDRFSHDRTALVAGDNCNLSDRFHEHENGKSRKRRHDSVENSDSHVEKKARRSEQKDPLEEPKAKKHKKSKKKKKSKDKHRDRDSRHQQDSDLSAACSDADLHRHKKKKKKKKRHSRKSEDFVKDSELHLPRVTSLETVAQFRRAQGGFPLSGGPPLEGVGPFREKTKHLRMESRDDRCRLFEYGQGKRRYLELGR
Method in brief: (§1)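 Labelling with Biotin-Ahx-Ub-VS (0.5 µM final, 1 h) followed a 3 h triplicate treatment of HEK293T lysate (495 µg per sample, Tris/CHAPS/IGEPAL buffer with protease inhibitors) with fragment at 200 µM or vehicle. Labelled DUBs were NeutrAvidin-enriched, digested with LysC and trypsin, and run by diaPASEF LC-MS/MS. The values, average log2 fragment/vehicle ratios by unpaired t-test, come from global-median-normalised Spectronaut label-free quantities. Proteins with ≥2 unique peptides were used.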

USP46 = USP46 (UniProt P62068)
Method in brief: as §1

USP47 = target: T2, USP47 (UniProt Q96K76)
T2 sequence (whole entry): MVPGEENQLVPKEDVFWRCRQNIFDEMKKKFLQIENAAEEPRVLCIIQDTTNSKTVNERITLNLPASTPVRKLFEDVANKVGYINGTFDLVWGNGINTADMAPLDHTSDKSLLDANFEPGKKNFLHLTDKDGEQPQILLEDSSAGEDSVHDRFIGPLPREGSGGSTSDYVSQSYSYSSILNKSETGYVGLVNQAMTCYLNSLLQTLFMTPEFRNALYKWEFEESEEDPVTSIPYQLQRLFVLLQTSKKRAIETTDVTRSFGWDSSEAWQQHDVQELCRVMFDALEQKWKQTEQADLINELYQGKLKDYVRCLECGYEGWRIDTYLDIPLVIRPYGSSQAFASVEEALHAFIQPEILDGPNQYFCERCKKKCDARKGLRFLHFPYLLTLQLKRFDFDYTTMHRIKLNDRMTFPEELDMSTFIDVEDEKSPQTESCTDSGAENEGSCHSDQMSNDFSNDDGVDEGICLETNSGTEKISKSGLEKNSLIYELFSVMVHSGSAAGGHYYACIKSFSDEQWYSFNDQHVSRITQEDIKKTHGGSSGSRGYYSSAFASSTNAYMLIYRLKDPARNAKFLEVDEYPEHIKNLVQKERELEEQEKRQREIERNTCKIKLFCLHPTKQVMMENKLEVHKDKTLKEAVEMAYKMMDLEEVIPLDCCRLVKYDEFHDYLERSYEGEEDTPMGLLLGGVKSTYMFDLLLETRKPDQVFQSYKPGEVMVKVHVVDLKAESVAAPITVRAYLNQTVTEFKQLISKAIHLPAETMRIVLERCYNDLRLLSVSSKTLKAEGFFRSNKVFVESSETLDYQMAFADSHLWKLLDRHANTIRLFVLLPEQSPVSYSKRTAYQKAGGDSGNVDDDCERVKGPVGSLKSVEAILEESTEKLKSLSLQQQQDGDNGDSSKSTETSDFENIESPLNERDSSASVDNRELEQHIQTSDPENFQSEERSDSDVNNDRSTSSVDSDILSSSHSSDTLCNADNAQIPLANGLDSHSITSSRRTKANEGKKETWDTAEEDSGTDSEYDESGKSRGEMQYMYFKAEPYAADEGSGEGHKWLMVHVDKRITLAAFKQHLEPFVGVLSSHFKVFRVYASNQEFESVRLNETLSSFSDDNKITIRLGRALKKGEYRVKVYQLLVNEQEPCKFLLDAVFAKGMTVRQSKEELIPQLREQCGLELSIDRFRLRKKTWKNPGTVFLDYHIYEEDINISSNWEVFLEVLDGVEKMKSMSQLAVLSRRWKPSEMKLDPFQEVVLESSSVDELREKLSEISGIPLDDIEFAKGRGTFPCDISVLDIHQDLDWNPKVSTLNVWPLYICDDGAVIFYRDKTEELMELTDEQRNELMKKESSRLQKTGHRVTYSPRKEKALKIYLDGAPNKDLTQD
Method in brief: as §1

USP48 = target: T3, USP48 (UniProt Q86UV5)
T3 sequence (whole entry): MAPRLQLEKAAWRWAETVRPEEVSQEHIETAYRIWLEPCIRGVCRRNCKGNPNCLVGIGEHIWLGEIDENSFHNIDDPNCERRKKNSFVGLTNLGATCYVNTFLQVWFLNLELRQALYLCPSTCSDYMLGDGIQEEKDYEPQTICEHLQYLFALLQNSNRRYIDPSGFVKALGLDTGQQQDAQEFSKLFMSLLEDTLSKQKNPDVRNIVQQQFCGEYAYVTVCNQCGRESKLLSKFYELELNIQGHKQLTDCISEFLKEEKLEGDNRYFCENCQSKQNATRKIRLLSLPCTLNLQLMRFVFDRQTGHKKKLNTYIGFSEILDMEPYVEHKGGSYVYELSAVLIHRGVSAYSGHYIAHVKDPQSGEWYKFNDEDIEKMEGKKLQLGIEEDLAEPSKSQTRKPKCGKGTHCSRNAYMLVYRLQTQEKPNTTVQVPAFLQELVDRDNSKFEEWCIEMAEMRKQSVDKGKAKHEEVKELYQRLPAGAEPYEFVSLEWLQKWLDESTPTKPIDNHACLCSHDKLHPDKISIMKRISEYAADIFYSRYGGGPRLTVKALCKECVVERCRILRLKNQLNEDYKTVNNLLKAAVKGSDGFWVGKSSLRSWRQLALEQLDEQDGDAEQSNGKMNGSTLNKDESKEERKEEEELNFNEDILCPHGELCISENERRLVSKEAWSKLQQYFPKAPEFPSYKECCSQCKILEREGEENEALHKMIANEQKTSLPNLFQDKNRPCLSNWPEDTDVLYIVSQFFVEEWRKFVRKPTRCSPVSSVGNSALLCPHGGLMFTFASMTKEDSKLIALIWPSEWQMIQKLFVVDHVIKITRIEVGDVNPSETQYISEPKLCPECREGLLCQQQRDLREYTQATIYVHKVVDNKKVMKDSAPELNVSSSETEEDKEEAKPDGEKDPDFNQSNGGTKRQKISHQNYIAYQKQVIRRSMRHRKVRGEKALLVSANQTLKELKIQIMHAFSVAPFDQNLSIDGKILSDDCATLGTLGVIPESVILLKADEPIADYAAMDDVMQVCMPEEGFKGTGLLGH
Method in brief: as §1

USP5 = target: T4, USP5 (UniProt P45974)
T4 sequence (whole entry): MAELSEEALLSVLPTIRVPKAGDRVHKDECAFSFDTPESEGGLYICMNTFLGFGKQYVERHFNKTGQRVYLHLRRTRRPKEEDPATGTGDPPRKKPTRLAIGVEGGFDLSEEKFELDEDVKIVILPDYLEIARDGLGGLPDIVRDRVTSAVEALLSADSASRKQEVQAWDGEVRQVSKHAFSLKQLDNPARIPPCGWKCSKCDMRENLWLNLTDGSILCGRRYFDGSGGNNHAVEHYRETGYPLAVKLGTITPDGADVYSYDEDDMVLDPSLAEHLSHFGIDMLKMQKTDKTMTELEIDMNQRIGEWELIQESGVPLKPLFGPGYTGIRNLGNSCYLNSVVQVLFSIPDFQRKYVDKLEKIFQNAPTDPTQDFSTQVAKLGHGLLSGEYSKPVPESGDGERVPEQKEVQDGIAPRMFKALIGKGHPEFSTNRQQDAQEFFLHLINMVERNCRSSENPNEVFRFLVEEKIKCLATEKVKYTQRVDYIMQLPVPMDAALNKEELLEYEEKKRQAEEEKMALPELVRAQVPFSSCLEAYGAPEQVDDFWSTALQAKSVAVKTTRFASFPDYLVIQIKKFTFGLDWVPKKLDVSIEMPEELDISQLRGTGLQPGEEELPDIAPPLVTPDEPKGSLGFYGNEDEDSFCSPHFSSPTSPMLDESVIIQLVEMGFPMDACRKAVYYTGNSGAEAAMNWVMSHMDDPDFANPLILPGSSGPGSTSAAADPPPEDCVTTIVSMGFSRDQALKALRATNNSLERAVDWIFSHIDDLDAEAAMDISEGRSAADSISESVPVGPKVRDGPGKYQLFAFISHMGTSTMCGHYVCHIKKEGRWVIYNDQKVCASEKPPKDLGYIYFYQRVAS
Method in brief: as §1

USP54 = USP54 (UniProt Q70EL1)
Method in brief: as §1

USP7 = USP7 (UniProt Q93009)
Method in brief: as §1

USP8 = target: T5, USP8 (UniProt P40818)
T5 sequence (whole entry): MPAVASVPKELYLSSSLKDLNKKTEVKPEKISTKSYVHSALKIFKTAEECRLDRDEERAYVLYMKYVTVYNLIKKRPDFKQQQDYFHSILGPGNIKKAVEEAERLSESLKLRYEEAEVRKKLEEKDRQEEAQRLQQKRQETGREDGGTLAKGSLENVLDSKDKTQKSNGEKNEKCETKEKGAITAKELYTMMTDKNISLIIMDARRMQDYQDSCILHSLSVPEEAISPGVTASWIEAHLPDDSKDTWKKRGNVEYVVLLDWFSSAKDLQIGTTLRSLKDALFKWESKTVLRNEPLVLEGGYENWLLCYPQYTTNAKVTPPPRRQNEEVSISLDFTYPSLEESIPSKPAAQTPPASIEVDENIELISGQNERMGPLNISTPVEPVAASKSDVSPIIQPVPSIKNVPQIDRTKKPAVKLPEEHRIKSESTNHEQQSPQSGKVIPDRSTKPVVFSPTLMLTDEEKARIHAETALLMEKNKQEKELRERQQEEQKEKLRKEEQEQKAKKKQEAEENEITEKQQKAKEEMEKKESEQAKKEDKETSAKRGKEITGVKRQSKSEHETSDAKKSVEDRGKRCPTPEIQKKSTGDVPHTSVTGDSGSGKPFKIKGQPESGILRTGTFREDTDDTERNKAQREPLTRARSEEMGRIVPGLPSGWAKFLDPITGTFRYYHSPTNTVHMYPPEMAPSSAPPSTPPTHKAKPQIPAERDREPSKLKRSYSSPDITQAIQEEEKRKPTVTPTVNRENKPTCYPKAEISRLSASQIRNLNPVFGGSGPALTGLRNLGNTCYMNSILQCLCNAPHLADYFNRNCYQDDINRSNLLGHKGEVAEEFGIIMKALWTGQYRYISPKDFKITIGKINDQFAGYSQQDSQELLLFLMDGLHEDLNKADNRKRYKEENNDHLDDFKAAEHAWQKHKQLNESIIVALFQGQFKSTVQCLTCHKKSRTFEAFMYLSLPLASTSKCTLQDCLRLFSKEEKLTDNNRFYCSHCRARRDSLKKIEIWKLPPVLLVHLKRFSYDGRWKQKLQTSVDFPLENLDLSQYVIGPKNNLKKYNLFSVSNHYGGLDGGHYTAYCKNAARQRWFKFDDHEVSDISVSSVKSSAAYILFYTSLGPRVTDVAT
Method in brief: as §1

USP9X = USP9X (UniProt Q93008)
Method in brief: as §1

UniProt O00487 = target: UniProt O00487
Method in brief: as §1

Measured: log2 ratio of Biotin-Ahx-Ub-VS probe labelling

USP46, sequence (P62068 whole entry): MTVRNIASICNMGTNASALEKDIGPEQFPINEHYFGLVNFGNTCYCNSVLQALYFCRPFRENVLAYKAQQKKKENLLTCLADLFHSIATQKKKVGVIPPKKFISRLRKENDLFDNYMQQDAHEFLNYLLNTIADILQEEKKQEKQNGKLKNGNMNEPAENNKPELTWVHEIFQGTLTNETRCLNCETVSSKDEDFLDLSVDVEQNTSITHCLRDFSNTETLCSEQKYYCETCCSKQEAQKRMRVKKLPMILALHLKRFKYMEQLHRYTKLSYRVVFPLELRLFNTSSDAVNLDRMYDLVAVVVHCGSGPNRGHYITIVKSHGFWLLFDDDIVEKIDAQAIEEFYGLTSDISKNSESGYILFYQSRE
USP9X, sequence (Q93008 whole entry): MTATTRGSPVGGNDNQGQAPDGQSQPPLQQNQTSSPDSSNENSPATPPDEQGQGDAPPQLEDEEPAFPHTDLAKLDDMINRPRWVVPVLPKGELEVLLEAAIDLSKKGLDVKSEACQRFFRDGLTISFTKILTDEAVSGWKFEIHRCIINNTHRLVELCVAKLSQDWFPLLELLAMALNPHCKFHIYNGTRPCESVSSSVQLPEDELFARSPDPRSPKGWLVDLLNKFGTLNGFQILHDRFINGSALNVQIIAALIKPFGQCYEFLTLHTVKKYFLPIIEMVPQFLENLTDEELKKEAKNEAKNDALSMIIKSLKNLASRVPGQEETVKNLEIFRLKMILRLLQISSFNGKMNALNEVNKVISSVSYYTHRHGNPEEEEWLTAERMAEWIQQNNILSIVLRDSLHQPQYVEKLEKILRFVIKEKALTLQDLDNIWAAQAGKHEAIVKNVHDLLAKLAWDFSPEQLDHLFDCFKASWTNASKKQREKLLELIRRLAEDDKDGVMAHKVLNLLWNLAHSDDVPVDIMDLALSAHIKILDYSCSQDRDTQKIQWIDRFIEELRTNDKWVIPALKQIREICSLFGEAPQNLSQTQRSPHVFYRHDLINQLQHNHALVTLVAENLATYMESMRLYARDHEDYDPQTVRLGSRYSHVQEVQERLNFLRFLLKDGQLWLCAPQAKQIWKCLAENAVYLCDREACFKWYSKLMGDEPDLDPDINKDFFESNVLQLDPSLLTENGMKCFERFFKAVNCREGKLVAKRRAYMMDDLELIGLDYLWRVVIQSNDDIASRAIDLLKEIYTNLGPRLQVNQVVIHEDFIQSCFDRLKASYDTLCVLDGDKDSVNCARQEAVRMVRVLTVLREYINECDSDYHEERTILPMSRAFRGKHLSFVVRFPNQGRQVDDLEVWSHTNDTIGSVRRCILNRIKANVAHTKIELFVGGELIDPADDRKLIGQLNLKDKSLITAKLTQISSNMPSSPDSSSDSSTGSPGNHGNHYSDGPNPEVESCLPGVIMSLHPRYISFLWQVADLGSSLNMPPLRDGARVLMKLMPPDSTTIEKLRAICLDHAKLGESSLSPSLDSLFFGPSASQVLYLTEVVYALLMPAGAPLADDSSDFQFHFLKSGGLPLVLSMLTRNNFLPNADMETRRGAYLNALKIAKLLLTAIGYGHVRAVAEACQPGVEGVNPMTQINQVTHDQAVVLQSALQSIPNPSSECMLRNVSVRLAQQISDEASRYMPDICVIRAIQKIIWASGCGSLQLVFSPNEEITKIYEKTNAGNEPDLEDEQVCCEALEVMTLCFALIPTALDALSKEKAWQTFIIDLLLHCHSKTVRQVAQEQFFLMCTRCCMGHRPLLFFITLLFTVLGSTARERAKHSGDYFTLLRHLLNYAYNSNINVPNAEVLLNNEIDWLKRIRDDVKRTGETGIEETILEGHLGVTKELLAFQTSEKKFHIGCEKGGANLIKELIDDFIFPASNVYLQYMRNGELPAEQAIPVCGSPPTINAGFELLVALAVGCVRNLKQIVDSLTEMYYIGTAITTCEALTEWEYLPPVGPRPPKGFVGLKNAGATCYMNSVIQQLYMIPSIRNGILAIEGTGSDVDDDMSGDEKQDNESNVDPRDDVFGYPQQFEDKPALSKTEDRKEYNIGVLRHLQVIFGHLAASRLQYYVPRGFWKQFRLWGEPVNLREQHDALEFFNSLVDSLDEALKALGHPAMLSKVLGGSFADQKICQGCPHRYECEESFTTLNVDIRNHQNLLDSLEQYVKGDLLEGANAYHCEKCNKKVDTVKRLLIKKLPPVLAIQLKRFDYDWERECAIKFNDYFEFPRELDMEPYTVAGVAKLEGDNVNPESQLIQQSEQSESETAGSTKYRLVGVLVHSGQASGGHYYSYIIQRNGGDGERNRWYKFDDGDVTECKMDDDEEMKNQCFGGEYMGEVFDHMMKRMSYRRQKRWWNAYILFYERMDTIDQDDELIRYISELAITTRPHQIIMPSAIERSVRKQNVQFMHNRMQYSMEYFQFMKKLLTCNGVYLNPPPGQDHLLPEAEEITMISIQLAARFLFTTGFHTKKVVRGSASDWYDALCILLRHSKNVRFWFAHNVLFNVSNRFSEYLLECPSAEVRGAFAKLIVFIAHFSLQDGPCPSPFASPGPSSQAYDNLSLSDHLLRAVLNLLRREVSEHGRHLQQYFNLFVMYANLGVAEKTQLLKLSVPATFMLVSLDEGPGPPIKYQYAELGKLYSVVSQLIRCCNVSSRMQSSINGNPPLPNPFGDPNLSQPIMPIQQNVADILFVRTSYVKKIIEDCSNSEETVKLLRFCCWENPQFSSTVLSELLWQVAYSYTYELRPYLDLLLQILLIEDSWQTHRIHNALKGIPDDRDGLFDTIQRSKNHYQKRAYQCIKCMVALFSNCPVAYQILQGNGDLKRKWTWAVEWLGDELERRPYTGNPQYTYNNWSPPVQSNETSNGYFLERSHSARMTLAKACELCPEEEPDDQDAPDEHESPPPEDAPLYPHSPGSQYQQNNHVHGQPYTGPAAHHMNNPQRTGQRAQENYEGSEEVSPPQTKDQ
USP54, sequence (Q70EL1 whole entry): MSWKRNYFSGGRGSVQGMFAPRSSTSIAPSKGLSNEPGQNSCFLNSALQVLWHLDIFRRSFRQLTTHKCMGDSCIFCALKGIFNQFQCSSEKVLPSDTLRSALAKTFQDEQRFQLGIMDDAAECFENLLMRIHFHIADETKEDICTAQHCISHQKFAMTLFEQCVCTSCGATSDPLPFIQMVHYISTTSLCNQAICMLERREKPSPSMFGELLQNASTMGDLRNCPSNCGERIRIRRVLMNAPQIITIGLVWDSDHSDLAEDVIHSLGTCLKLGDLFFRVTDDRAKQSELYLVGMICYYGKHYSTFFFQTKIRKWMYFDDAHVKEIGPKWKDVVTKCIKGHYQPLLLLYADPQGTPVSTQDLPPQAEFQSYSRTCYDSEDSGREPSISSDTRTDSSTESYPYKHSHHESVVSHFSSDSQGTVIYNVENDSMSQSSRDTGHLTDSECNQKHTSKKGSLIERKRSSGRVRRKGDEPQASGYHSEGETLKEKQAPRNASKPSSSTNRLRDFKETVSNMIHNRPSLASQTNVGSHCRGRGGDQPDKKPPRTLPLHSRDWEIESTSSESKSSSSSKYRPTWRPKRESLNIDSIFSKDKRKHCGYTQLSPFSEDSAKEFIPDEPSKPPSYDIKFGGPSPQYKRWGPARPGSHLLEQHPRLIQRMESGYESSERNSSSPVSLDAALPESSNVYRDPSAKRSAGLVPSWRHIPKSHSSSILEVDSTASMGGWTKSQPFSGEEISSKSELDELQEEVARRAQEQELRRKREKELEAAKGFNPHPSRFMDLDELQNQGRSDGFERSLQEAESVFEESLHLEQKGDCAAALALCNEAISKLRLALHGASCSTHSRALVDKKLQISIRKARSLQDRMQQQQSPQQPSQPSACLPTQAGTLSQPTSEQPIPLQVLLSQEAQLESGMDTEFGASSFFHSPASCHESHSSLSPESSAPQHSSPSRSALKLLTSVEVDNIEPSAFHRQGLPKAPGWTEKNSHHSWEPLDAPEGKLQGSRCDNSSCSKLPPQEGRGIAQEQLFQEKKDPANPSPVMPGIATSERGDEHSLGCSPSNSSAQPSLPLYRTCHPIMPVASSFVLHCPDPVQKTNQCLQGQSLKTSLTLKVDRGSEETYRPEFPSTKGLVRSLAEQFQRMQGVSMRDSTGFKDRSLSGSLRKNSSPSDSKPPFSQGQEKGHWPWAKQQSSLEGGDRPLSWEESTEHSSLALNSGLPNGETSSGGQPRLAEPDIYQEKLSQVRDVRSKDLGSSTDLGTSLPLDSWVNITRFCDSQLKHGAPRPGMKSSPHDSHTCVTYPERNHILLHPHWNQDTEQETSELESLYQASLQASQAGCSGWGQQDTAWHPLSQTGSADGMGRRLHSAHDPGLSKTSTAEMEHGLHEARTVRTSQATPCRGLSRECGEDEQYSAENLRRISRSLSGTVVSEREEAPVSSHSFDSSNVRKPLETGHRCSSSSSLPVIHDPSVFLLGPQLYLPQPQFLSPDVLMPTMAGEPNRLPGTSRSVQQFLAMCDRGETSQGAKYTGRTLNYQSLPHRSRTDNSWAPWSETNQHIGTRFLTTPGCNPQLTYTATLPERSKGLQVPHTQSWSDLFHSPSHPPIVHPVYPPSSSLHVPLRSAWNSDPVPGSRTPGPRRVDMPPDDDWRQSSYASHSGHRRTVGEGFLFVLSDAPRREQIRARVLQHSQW
UniProt O00487, sequence (O00487 whole entry): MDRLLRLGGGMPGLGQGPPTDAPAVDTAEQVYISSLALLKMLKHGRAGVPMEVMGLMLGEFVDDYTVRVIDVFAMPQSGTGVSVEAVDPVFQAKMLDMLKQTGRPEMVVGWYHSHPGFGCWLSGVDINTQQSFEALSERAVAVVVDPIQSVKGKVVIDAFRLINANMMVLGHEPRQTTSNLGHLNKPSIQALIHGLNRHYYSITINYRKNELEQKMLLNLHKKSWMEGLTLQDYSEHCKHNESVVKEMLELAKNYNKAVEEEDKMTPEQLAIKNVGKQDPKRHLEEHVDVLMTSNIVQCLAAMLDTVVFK

O=C(CCl)Nc1ccc(F)cc1Cl
active: USP47 -1.41
inactive: USP42 0.367 | USP46 -0.157 | USP48 -0.144 | USP5 -0.28 | USP54 0.679 | USP7 -0.395 | USP8 -0.165 | USP9X -0.538 | UniProt O00487 -0.0503
